Laboratory results as given in PubChem BioAssay (NCATS).
Results filed as inconclusive are left out. Calls follow the shape of the full dose curve.

Test: qHTS Assay for Lipid Storage Modulators (AID 1519)
Details: Drosophila S3 cells, BODIPY lipid droplet/cell ratio, laser cytometry; at 57.5 µM (top of the series); cells loaded with oleic acid
How it was run: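 Cells seeded at 5,000 per well were treated with compounds over a concentration series and loaded with oleic acid (400 uM, as added). Lipid droplet fluorescence (488 nm excitation, 500-530 nm channel) was read by laser-scanning cytometry and normalized to 20 uM Triacsin C.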
% is scaled to controls: 0 for no effect and ±100 for the full control effect.

Activity change, negative = inhibition, inactive:
COc1ccc(C(=O)N2CCC3(CC2)CCN(c2ccncc2)CC3)cc1 -1.55%
CC(C)CN1CC2(CCN(C(=O)c3csnn3)CC2)C1 -0.802%
Cn1cccc1C(=O)N1CCC2(CCCN(C(=O)Nc3cccc(F)c3)C2)CC1 5.97%
Cc1cnc(CNc2ncncc2-c2ccccc2CN(C)C)cn1 -8.48%
COc1ccccc1CNc1ncncc1-c1ccccc1C 9.38%
CS(=O)(=O)N1CCC2(CC1)CN(c1ccccc1)C2 0.887%
O=C(c1cnccn1)N1CCC2(CC1)CCN(c1ccncc1)CC2 2.66%
CCNc1ncc2ncc(=O)n(C[C@H]3CCCO3)c2n1 1.57%
O=C(c1cnccn1)N1CCC2(CCCN(Cc3ccccc3)C2)CC1 1.18%
COc1ccccc1CN1CCC2(CC1)CCN(C(=O)c1ccco1)CC2 3.05%
CN(C)C(=O)c1ccc(-c2nc(NCc3ccccc3)c3ccccc3n2)cc1 10.9%
O=C(c1cccc(F)c1)N1CCC2(CCCN(c3ccccn3)C2)CC1 6.75%
CC(C)CN1CCCC2(CCN(C(=O)c3cnccn3)CC2)C1 1.42%
CN1CCC2(CC1)CCN(C(=O)c1cccc(F)c1)CC2 -1.77%
CC(C)CN1CC2(CCN(S(=O)(=O)c3ccccc3)CC2)C1 -0.648%
CN(C)C(=O)c1ccc(-c2nc(NCc3cccs3)c3ccccc3n2)cc1 12.5%
